Data from the supplement of paper PMC6607015.
Structures can show the parent of a compound that is named as a salt.

Experiments:
Conditions in all cases: compound concentration in added solution (µM; 5 µl added to 20 µl cells): 10; 18 h
[1] = tested on: A431; assay: LBPA endosome anti-LBPA integrated intensity (sum per cell), Z-score; higher = more LBPA staining
Method in brief: (§1)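 Reported values are Z-scores from AcuityXpress normalisation of per-cell integrated LBPA or filipin staining. HeLa MZ or A431 cells (3,500/well in 20 µl) were seeded onto 5 µl of 10 µM compound solution in duplicate 384-well plates, incubated 18 h, fixed in 4% PFA, stained and imaged at 20×. MetaXpress segmentation measured the intensity over the whole cell or within LBPA endosomes.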

[2] = tested on: HeLa MZ; assay: as above
Method in brief: as §1

[3] = tested on: A431; assay: whole-cell filipin (free cholesterol) integrated intensity, Z-score; higher = more cholesterol staining
Method in brief: as §1

[4] = tested on: HeLa MZ; assay: as above
Method in brief: as §1

[5] = tested on: A431; assay: filipin (cholesterol) integrated intensity within LBPA endosomes, Z-score; higher = more cholesterol in LBPA endosomes
Method in brief: as §1

[6] = tested on: HeLa MZ; assay: as above
Method in brief: as §1

Compound | LBPA endosome anti-LBPA integrated intensity (z-score) [1] | LBPA endosome anti-LBPA integrated intensity (z-score) [2] | whole-cell filipin (z-score) [3] | whole-cell filipin (z-score) [4] | filipin (z-score) [5] | filipin (z-score) [6]
O=C(OCCOCCO)c1ccccc1Nc1cccc(C(F)(F)F)c1 [Etofenamate] | -0.474 | -0.295 | -0.883 | -1.24 | -0.564 | -0.692
COc1ccc(OC)c(C(O)CNC(=O)CN)c1 (centres undefined) [Midodrine hydrochloride] | -0.477 | -0.609 | -0.887 | -1.05 | -0.605 | -0.723
CN1CCN2c3ccccc3Cc3ccccc3C2C1 (centres undefined) [Mianserine hydrochloride] | 1.6 | 1.07 | 1.17 | 0.96 | 1.16 | 1.54
O=C(CCCCC(=O)Nc1c(I)cc(I)c(C(=O)O)c1I)Nc1c(I)cc(I)c(C(=O)O)c1I [Iodipamide] | -0.326 | -0.366 | -0.456 | -0.377 | -0.385 | -0.472
Clc1ccc(COC(Cn2ccnc2)c2ccc(Cl)cc2Cl)cc1 (centres undefined) [Econazole nitrate] | 0.0817 | 1.63 | 0.484 | 0.898 | -0.0604 | 0.606
O=c1[nH]c(=O)n([C@H]2C[C@H](O)[C@@H](CO)O2)cc1C(F)(F)F [Trifluridine] | -0.394 | 0.648 | 3.04 | 3.8 | -0.544 | -0.762
CCN1CCC[C@H]1CNC(=O)c1c(OC)ccc(Br)c1OC [Remoxipride Hydrochloride] | -0.395 | 0.278 | -0.41 | -0.384 | -0.372 | -0.266
CC[C@H]1OC(=O)[C@H](C)[C@@H](O[C@H]2C[C@@](C)(OC)[C@@H](O)[C@H](C)O2)[C@H](C)[C@@H](O[C@@H]2O[C@H](C)C[C@H](N(C)C)[C@H]2O)[C@](C)(O)C[C@@H](C)/C(=N\OCOCCOC)[C@H](C)[C@@H](O)[C@]1(C)O [Roxithromycin] | -0.396 | 0.565 | 0.114 | 0.214 | -0.261 | 0.0396
CCCCN(CCCC)CCC(O)c1cc2c(Cl)cc(Cl)cc2c2cc(C(F)(F)F)ccc12 (centres undefined) [Halofantrine hydrochloride] | 1.7 | -0.119 | 1.07 | -0.0402 | 1.04 | 0.413
CCCCC1C(=O)N(c2ccccc2)N(c2ccccc2)C1=O [Phenylbutazone] | -0.242 | 0.571 | -0.047 | 0.231 | -0.314 | -0.301
N=C(N)NC(=O)Cc1c(Cl)cccc1Cl [Guanfacine hydrochloride] | -0.503 | 0.0887 | -0.556 | 0.368 | -0.462 | 0.00861
COc1ccc(C2CNC(=O)C2)cc1OC1CCCC1 (centres undefined) [Rolipram] | -0.493 | -0.432 | -0.586 | -0.445 | -0.453 | -0.525
Nc1ccc(O)c(C(=O)O)c1 [Mesalamine] | -0.0986 | 0.304 | 0.385 | 0.263 | -0.341 | -0.247
C=CC[N@@+]12CC[C@@]34c5ccccc5N5/C=C6/[C@H]7C[C@H]8[C@@]9(CC[N@@+]8(CC=C)C/C7=C/CO)c7ccccc7N(/C=C(/[C@@H](C[C@@H]31)/C(=C\CO)C2)[C@H]54)[C@@H]69 [Alcuronium chloride] | -0.441 | -0.288 | 0.269 | 2.33 | -0.417 | -0.254
CN(C)CCOC(=O)COc1ccc(Cl)cc1 [Meclofenoxate hydrochloride] | -0.454 | -0.858 | -0.411 | -0.563 | -0.417 | -0.533
OC(CCN1CCCCC1)(c1ccccc1)C1CCCCC1 (centres undefined) [Trihexyphenidyl-D,L Hydrochloride] | 1.27 | 1.51 | 0.138 | -0.301 | 0.357 | 0.149
Cc1cc(C(C)(C)C)c(O)c(C)c1CC1=NCCN1 [Oxymetazoline hydrochloride] | -0.605 | 0.256 | -0.84 | -0.57 | -0.491 | -0.228
Oc1ccc(OCc2ccccc2)cc1 [Monobenzone] | -0.343 | 2.16 | 2.23 | 2.56 | -0.548 | -0.736
O=C(O)COCCN1CCN(C(c2ccccc2)c2ccc(Cl)cc2)CC1 (centres undefined) [Cetirizine dihydrochloride] | -0.494 | -0.434 | -0.716 | -0.836 | -0.508 | -0.525
Cc1c(N(C)CS(=O)(=O)O)c(=O)n(-c2ccccc2)n1C [Dipyrone] | -0.646 | -1.3 | -0.336 | -0.214 | -0.539 | -0.551
CCN[C@H]1C[C@H](C)S(=O)(=O)c2sc(S(N)(=O)=O)cc21 [Dorzolamide hydrochloride] | -0.573 | -0.633 | 0.0896 | 0.22 | -0.481 | -0.217
CCC1(c2ccccc2)NC(=O)N(C)C1=O (centres undefined) [Mephenytoin] | -0.412 | -0.524 | -0.0979 | -0.325 | -0.496 | -0.516
Cc1ccc(S(=O)(=O)NC(=O)NN2CC3CCCC3C2)cc1 (centres undefined) [Gliclazide] | -0.621 | -1.17 | -0.806 | -0.679 | -0.555 | -0.64
CS(=O)(=O)Nc1ccc([N+](=O)[O-])cc1Oc1ccccc1 [Nimesulide] | -0.535 | -0.741 | -0.718 | -0.259 | -0.551 | -0.716
